Hits are enriched below; roughly 19% of the tested compounds scored in any of these assays.
KB-V1 MDR tox: KB-V1 MDR subline cytotoxicity. KB-V1 MDR cells viability, CellTiter-Glo, 72 h. Potency, µM (top dose mostly 46.1 µM), most hits filed as cytotoxic. 400,000 tested, 3.4% active. AID 1347076; also: nearly all actives have a fitted effect of over 60% in size
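KB-V1, DMEM (no phenol red) + 10% FBS; cpd pin-transferred, titration series; 72 h, 37 degrees C; CellTiter-Glo, luminescence. Data normalized, curve-fit.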
TDP1 cell noCPT: qHTS for Inhibitors of human tyrosyl-DNA phosphodiesterase 1 (TDP1): qHTS in cells in absence of CPT | DT40 Tdp1-/- hTDP1 cells, no CPT, ATP luminescence, 48 h | 420,000 tested, 15% active | Potency, µM (titrated, usually from 46.2 µM), actives largely listed as inhibitors; also: nearly all actives have a fitted effect of over 55% in size
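Luminescent ATP content (CellTiter-Glo) served as the growth readout. Knockout chicken DT40 cells expressing human TDP1 were exposed to compounds without camptothecin for a minimum 48 hr at 37 °C.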
HT1080-NT tox: kills 2HG-producing HT-1080-NT fibrosarcoma cells. HT-1080-NT fibrosarcoma viability, CellTiter-Glo ATP luminescence, 48 h. Potency, µM (highest dose often 46.1 µM), usual class: cytotoxic. 360,000 tested, 1.6% active;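 also: NT is the 2HG producing partner of a matched IDH1 knockdown line; nearly all actives have a fitted effect of over 55% in size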
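Viability by CellTiter-Glo luminescence after 48 h compound exposure at 37C of HT-1080-NT cells (750/well, RPMI, 5% FBS). % activity scaled between DMSO wells and medium-only wells, then curve-fitted and categorized by curve class.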
KB-3-1 cytotox: KB-3-1 parental cell cytotoxicity. 400,000 tested, 1.4% active. KB-3-1 viability, CellTiter-Glo ATP luminescence, 72 h. AID 1347075. Potency, µM (series often up to 46.1 µM), usual class: cytotoxic; also: nearly all actives have a fitted effect of over 60% in size
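KB-3-1 parental drug-naive adenocarcinoma cells in DMEM/10% FBS, incubated 72 h at 37 C with pin-transferred compounds across a concentration series. Viability by CellTiter-Glo luminescence; concentration-response curves fitted after normalization.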
HT1080 IDH1KD tx: toxicity to HT-1080 IDH1 knockdown cells (counter line); HT-1080 IDH1 knockdown viability, ATP luminescence, 48 h; 360,000 tested, 2% active; Potency, µM (series often up to 46.1 µM), usual class: cytotoxic
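Assay cells: HT-1080 with IDH1 knockdown, 750 per well, RPMI/5% FBS. Exposure: 48 h at 37 °C following 2 h pre-incubation. Read: CellTiter-Glo luminescence; fitted concentration-response, curve class assigned.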
TDP1 cell CPT: DT40-hTDP1 cell growth loss with CPT. chicken DT40 Tdp1-/-;hTDP1 cells + 20 nM CPT, ATP luminescence, 48 h. Potency, µM (top dose mostly 46.2 µM), usual class: inhibitors. 420,000 tested, 12% active. AID 686979; also: nearly all actives have a fitted effect of over 55% in size
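Cell growth measured by CellTiter-Glo luminescence after a minimum 48 h, 37 C compound exposure with 20 nM CPT in Tdp1-knockout DT40 cells stably expressing hTDP1, seeded 400/well; qHTS titration format.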
A number is an active result; ! = not confirmed by another sample; [ ] = remark or other dose. Calls follow the shape of the dose curve; as a rule, active = well fitted curve in the direction sought with a large enough effect; inconclusive = small, poorly fitted or top-dose-only effect, or another doubt; inactive = no such curve, though single readings can be large; an effect the other way counts as inactive or inconclusive.

Screening COCC(=O)N1CCC2(CCN(Cc3ccc(C#N)cc3)CC2)CC1 returned TDP1 cell noCPT inactive and TDP1 cell CPT inactive.
Screening Cc1csc(NC(=O)c2ccc(COc3ccccc3)o2)n1 returned KB-V1 MDR tox inactive, TDP1 cell noCPT inactive, HT1080-NT tox inactive, KB-3-1 cytotox inactive, HT1080 IDH1KD tx inconclusive and TDP1 cell CPT inconclusive.
For O=C(CN1C(=O)COc2ccc(S(=O)(=O)Nc3ccccc3)cc21)NCc1ccccc1Cl the results were KB-V1 MDR tox inactive, TDP1 cell noCPT inconclusive, KB-3-1 cytotox inactive and TDP1 cell CPT inconclusive.
`Oc1ccc(N=Nc2nc(-c3ccccc3)c(-c3ccccc3)[nH]2)cc1` gave KB-V1 MDR tox inconclusive, TDP1 cell noCPT 23.1µM, HT1080-NT tox inactive, KB-3-1 cytotox inconclusive, HT1080 IDH1KD tx inactive and TDP1 cell CPT inconclusive.
For COc1ccc(CNC(=O)c2cccn2-c2nnc(N3CCCC3)s2)c(OC)c1 the results were KB-V1 MDR tox inactive, TDP1 cell noCPT 16µM, KB-3-1 cytotox inactive and TDP1 cell CPT inconclusive.
CC(=O)COc1ccc2c(C)c(-c3ccccc3)c(=O)oc2c1 was read as KB-V1 MDR tox inconclusive, TDP1 cell noCPT 26µM, HT1080-NT tox inactive, KB-3-1 cytotox inactive, HT1080 IDH1KD tx inactive and TDP1 cell CPT inconclusive.
Screening Cc1ccc2nc(C3CCCN3Cc3nc(CCC(C)C)no3)[nH]c2c1 (stereo unspecified) returned KB-V1 MDR tox 6.51µM, TDP1 cell noCPT inconclusive, HT1080-NT tox inactive, KB-3-1 cytotox inactive, HT1080 IDH1KD tx inactive and TDP1 cell CPT inconclusive.
For CC(C)CNC(=O)c1cccc(NC(=O)C(C)C)c1 the results were KB-V1 MDR tox inactive, TDP1 cell noCPT inactive, HT1080-NT tox inactive, KB-3-1 cytotox inactive, HT1080 IDH1KD tx inactive and TDP1 cell CPT inactive.
Screening CCN(C(=O)CSc1nnc(-c2ccncc2)n1Cc1ccccc1)C1CCS(=O)(=O)C1 (stereo unspecified) returned KB-V1 MDR tox inactive, TDP1 cell noCPT inactive, HT1080-NT tox inactive, KB-3-1 cytotox inactive, HT1080 IDH1KD tx inactive and TDP1 cell CPT inactive.
For Cc1cc(C)nc(Nc2nc(C(N)Cc3ccc(F)cc3)cs2)n1 (stereo unspecified) the results were KB-V1 MDR tox inconclusive, TDP1 cell noCPT 21µM, HT1080-NT tox inconclusive, KB-3-1 cytotox inconclusive, HT1080 IDH1KD tx 13µM and TDP1 cell CPT 15µM.
N#CC(=Cc1ccncc1)c1ccccc1 was read as KB-V1 MDR tox 13µM, TDP1 cell noCPT inactive, HT1080-NT tox inactive, KB-3-1 cytotox inconclusive, HT1080 IDH1KD tx inactive and TDP1 cell CPT inactive.
O=C(Nc1ccc(F)cc1F)N1CCN(CCc2ccccc2)CC1 was read as KB-V1 MDR tox inactive, TDP1 cell noCPT inactive, HT1080-NT tox inactive, KB-3-1 cytotox inactive, HT1080 IDH1KD tx inactive and TDP1 cell CPT inactive.
Screening O=C(NCc1ccco1)c1ccc(Cn2c(SCc3ccccc3F)nc3cccnc32)cc1 returned TDP1 cell noCPT 23.1µM and TDP1 cell CPT inconclusive.
CCOc1ccc(-c2cc(CCCC(=O)NCc3ccc(C)cc3)no2)cc1 was read as KB-V1 MDR tox inactive, TDP1 cell noCPT inactive, HT1080-NT tox inactive, KB-3-1 cytotox inactive, HT1080 IDH1KD tx inactive and TDP1 cell CPT inactive.
For O=C(CCCOc1ccccc1)NC1CCCc2ccccc21 (stereo unspecified) the results were KB-V1 MDR tox 18µM, TDP1 cell noCPT inconclusive, HT1080-NT tox inactive, KB-3-1 cytotox inactive, HT1080 IDH1KD tx inactive and TDP1 cell CPT inactive.
O=C(CCC(=O)OCCOc1ccccc1)OCCOc1ccccc1 was read as KB-V1 MDR tox inactive, TDP1 cell noCPT inactive, HT1080-NT tox inactive, KB-3-1 cytotox inactive, HT1080 IDH1KD tx inactive and TDP1 cell CPT inactive.
`COC(=O)c1ccc(C(=O)OC)c(NC(=O)CSc2nc(-c3ccco3)cc(C(F)(F)F)n2)c1` gave KB-V1 MDR tox inactive, TDP1 cell noCPT inconclusive, HT1080-NT tox inactive, KB-3-1 cytotox inactive, HT1080 IDH1KD tx inactive and TDP1 cell CPT inconclusive.
Screening CCOC(=O)Cc1csc(SCC(=O)c2c(N)n(CC(C)C)c(=O)n(C)c2=O)n1 returned KB-V1 MDR tox inconclusive, TDP1 cell noCPT 10µM, HT1080-NT tox inactive, KB-3-1 cytotox inactive, HT1080 IDH1KD tx inactive and TDP1 cell CPT 9.2µM.
For CCCCCCCNC(=O)C1(CC2CC(c3cccc(Br)c3)=NO2)CCN(C(=O)c2ccccc2)CC1 (stereo unspecified) the results were KB-V1 MDR tox inactive, TDP1 cell noCPT inconclusive, HT1080-NT tox inactive, KB-3-1 cytotox inactive, HT1080 IDH1KD tx inactive and TDP1 cell CPT inconclusive.
O=C1C(=O)c2ccccc2C(O)=C1C1CCC(c2ccc(Cl)cc2)CC1 (stereo unspecified) was read as KB-V1 MDR tox inconclusive, TDP1 cell noCPT 2.3µM!, HT1080-NT tox inconclusive, KB-3-1 cytotox inconclusive, HT1080 IDH1KD tx inactive and TDP1 cell CPT inconclusive.
`COc1ccc(-c2nc3cc(C(C)C)ccc3o2)cc1NC(=O)c1ccccc1[N+](=O)[O-]` gave KB-V1 MDR tox inactive, TDP1 cell noCPT 10.3µM, KB-3-1 cytotox inconclusive and TDP1 cell CPT 8.2µM.
Screening Cc1ccsc1C(=O)N(C)CC(=O)Nc1ccccc1Br returned KB-V1 MDR tox inactive, TDP1 cell noCPT inactive, HT1080-NT tox inactive, KB-3-1 cytotox inactive, HT1080 IDH1KD tx inactive and TDP1 cell CPT inactive.
CCOc1ccc(OCC)c(NC(=O)CN2CCN(c3cccc(C)c3)CC2)c1 was read as KB-V1 MDR tox inactive, TDP1 cell noCPT 16.4µM, HT1080-NT tox inactive, KB-3-1 cytotox inconclusive, HT1080 IDH1KD tx inactive and TDP1 cell CPT 23.1µM.
For O=C(COC(=O)c1c(F)cccc1Cl)NCC1CCCCC1 the results were KB-V1 MDR tox inactive, TDP1 cell noCPT inactive, HT1080-NT tox inactive, KB-3-1 cytotox inactive, HT1080 IDH1KD tx inactive and TDP1 cell CPT inconclusive.
Screening CCN(CCCNC(=O)CSc1cc(=O)n(C)c2cc(Cl)ccc12)c1ccccc1 returned KB-V1 MDR tox inactive, TDP1 cell noCPT inconclusive, KB-3-1 cytotox inactive and TDP1 cell CPT inconclusive.
Screening Cc1ccc2cccc(OCC(=O)N(C)CC(=O)Nc3ccc(F)cc3)c2n1 returned KB-V1 MDR tox inactive, TDP1 cell noCPT inactive, HT1080-NT tox inactive, KB-3-1 cytotox inactive, HT1080 IDH1KD tx inactive and TDP1 cell CPT inactive.
